Test systems include RPMI-8226 leukemia; OVCAR-8 ovarian; OVCAR-5 ovarian; OVCAR-4 ovarian; SK-OV-3 ovarian; IGROV1 ovarian; OVCAR-3 ovarian; HS 578T breast; NCI/ADR-RES ovarian; T-47D breast; BT-549 breast; MDA-MB-435 melanoma; SW-620 colon; HCT-116 colon; HCC-2998 colon; KM12 colon; MCF7 breast.
Common to all, as to experiment: NCI-60 one-dose screen, 48 h (100 = growth as untreated, 0 = no growth, -100 = all killed)
What all share (conditions): 10 µM

About 83,000 compounds went through this panel and 20% of them were active in at least one assay; those are over-represented in the sample as a whole.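 The test compound was applied at a single concentration to cells in 96-well plates for 48 hours, and percent growth was recorded.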 Unmarked numbers belong to inactive results. The source made the active and inactive calls. The calls were made as follows: active = growth percent below 10; inactive = the rest.

As to `COc1cc(-c2cc(/C=C3\C(=O)Nc4ccccc43)[nH]n2)cc(OC)c1OC`, the growth was 24.3% with RPMI-8226 leukemia; 40.8% in the experiment with OVCAR-8 ovarian; 77.6% with OVCAR-5 ovarian; 42% in the experiment on OVCAR-4 ovarian; 87.5% in the experiment with SK-OV-3 ovarian; 43% in the experiment with IGROV1 ovarian. In addition, the growth with OVCAR-3 ovarian was 57.8%; in the experiment with HS 578T breast, 49.6%; in the experiment with NCI/ADR-RES ovarian, 35.2%; in the experiment with T-47D breast, 20.9%; with BT-549 breast, 34.7%; with MDA-MB-435 melanoma it was 38.7%. Moreover, the growth in the experiment with SW-620 colon was 60.2%; in the experiment with HCT-116 colon, 47.3%; in the experiment with HCC-2998 colon it was 87.4%; in the experiment with KM12 colon it was 10.3%.
`Cc1ccc(C(=O)N2C/C(=C/c3ccc(F)cc3)C(=O)/C(=C/c3ccc(F)cc3)C2)cc1`: the growth is -18% (active) in the experiment on RPMI-8226 leukemia; 91.4% in the experiment with OVCAR-8 ovarian; 110% in the experiment with OVCAR-5 ovarian; 87.7% in the experiment on OVCAR-4 ovarian; 92.5% in the experiment on SK-OV-3 ovarian; 102% in the experiment on IGROV1 ovarian. The growth with OVCAR-3 ovarian is 101%; with HS 578T breast, 107%; with NCI/ADR-RES ovarian it was 82%; in the experiment on T-47D breast, 81.9%; with MDA-MB-435 melanoma, 84.5%; in the experiment on SW-620 colon it was 82.4%. The growth in the experiment on MCF7 breast is 37.7%; with HCT-116 colon it was 10.6%; with HCC-2998 colon, 108%.
In the case of `COc1ccc(/C=C/C(C)=N/OCC(=O)O)cc1`, the growth in the experiment with RPMI-8226 leukemia was 102%; with OVCAR-8 ovarian, 105%; in the experiment on OVCAR-5 ovarian it was 109%; in the experiment with OVCAR-4 ovarian it was 106%; with SK-OV-3 ovarian it was 101%; with IGROV1 ovarian, 106%. The growth in the experiment on OVCAR-3 ovarian is 113%; with HS 578T breast, 113%; with NCI/ADR-RES ovarian, 106%; with T-47D breast it was 93.5%; with BT-549 breast, 98.6%; in the experiment on MDA-MB-435 melanoma, 114%. Moreover, the growth with MCF7 breast is 100%; with HCT-116 colon, 96.9%; with HCC-2998 colon it was 105%; in the experiment with KM12 colon, 106%.
On to `O=C1Nc2ccc(Cl)cc2/C1=C\c1c(-c2ccc(Cl)cc2)nc2sc(C3CC3)nn12`, for which the growth was 69.5% in the experiment with RPMI-8226 leukemia; 26.5% in the experiment with OVCAR-8 ovarian; 77.8% in the experiment with OVCAR-5 ovarian; 9.28% (active) in the experiment with OVCAR-4 ovarian; 39.2% in the experiment on SK-OV-3 ovarian; 71.5% in the experiment with IGROV1 ovarian. The growth in the experiment on OVCAR-3 ovarian was 63.9%; in the experiment on HS 578T breast, 7.42% (active); in the experiment on NCI/ADR-RES ovarian, 45%; in the experiment with T-47D breast, 50.7%; with BT-549 breast, 65.3%; in the experiment on MDA-MB-435 melanoma it was 77%. Besides, the growth in the experiment on MCF7 breast is 60.7%; in the experiment with HCT-116 colon, 41.4%; in the experiment on HCC-2998 colon, 83.7%; in the experiment on KM12 colon it was 82.7%.
Regarding `CC(C)(Cl)CCC1=C(Cl)C(=O)c2ccccc2C1=O`, the growth with RPMI-8226 leukemia was -28.9% (active); in the experiment on OVCAR-8 ovarian, 68%; in the experiment with OVCAR-5 ovarian, 101%; in the experiment with OVCAR-4 ovarian, 11.5%; with SK-OV-3 ovarian, 92.6%; with IGROV1 ovarian, 39.7%. Further, the growth was 22.9% in the experiment on OVCAR-3 ovarian; 62.6% in the experiment on HS 578T breast; 62.9% in the experiment with NCI/ADR-RES ovarian; -38.7% (active) in the experiment on T-47D breast; 66.5% with BT-549 breast; 66.4% in the experiment on MDA-MB-435 melanoma. For the same molecule, the growth with MCF7 breast was -0.254% (active); in the experiment with HCT-116 colon, 17.2%; with HCC-2998 colon, 74.3%; in the experiment with KM12 colon it was 35.7%.
On to `COc1cc(C)ccc1C(=O)c1ccc(C)cc1OC`, for which the growth was 21.9% in the experiment with RPMI-8226 leukemia; 23.9% with OVCAR-8 ovarian; 46.8% with OVCAR-5 ovarian; 63.1% in the experiment on OVCAR-4 ovarian; 17.1% with SK-OV-3 ovarian; 37.2% with IGROV1 ovarian. Moreover, the growth was -39.2% (active) in the experiment with OVCAR-3 ovarian; -12.6% (active) with HS 578T breast; -2.71% (active) in the experiment with NCI/ADR-RES ovarian; 50.6% with T-47D breast; -69.8% (active) with MDA-MB-435 melanoma; 10.1% in the experiment on SW-620 colon. Besides, the growth is 21.1% with MCF7 breast, 24.8% in the experiment with HCT-116 colon, 40% in the experiment with HCC-2998 colon and 22.1% in the experiment on KM12 colon.
In the case of `O=S(=O)(NCCCNc1nccc(-c2c(-c3ccc(F)cc3)nc3sccn23)n1)c1ccc(F)cc1`, the growth was 32.1% with RPMI-8226 leukemia; 17.7% in the experiment with OVCAR-8 ovarian; 62.7% in the experiment with OVCAR-5 ovarian; 57.5% in the experiment on OVCAR-4 ovarian; 59.7% in the experiment with SK-OV-3 ovarian; 18.6% in the experiment on IGROV1 ovarian. The growth in the experiment with OVCAR-3 ovarian is 55.4%; in the experiment with HS 578T breast, 66.8%; in the experiment on NCI/ADR-RES ovarian it was 31.3%; in the experiment with T-47D breast, -2.52% (active); with MDA-MB-435 melanoma, 20.6%; with SW-620 colon, 47.1%. Besides, the growth in the experiment on MCF7 breast is 32.8%; with HCT-116 colon, 28.9%; in the experiment with HCC-2998 colon it was 37.6%; with KM12 colon, 27.8%.
`Oc1[nH]c2cc(Cl)ccc2c1/C=c1/ccc2c(c1)N=C(c1cc(F)cc(F)c1)N=2`: the growth was -4.53% (active) in the experiment on RPMI-8226 leukemia; 30.5% with OVCAR-8 ovarian; 75.5% with OVCAR-5 ovarian; 48.8% in the experiment with OVCAR-4 ovarian; 1.53% (active) in the experiment with SK-OV-3 ovarian; 43% in the experiment on IGROV1 ovarian. In addition, the growth with OVCAR-3 ovarian was -50.4% (active); in the experiment on HS 578T breast, 17.3%; with NCI/ADR-RES ovarian, 2.67% (active); with T-47D breast, 30.9%; in the experiment on MDA-MB-435 melanoma, -32.5% (active); in the experiment with SW-620 colon, 24.8%. The growth with MCF7 breast is 11%; in the experiment on HCT-116 colon, 18.8%; in the experiment on HCC-2998 colon it was 58%; in the experiment with KM12 colon, 13.1%.
Consider `COc1ccc(Nc2cc(C)nc(NCCCNc3ccnc4cc(Cl)ccc34)n2)cc1`, for which the growth with RPMI-8226 leukemia was -58.8% (active); in the experiment with OVCAR-8 ovarian it was -8.6% (active); with OVCAR-5 ovarian, 18.3%; in the experiment on OVCAR-4 ovarian, 4% (active); with SK-OV-3 ovarian, -25.3% (active); in the experiment with IGROV1 ovarian, 29.7%. Further, the growth in the experiment on OVCAR-3 ovarian was -82.1% (active); in the experiment with HS 578T breast, -53.9% (active); in the experiment with NCI/ADR-RES ovarian, 29%; with T-47D breast, -94.7% (active); in the experiment on MDA-MB-435 melanoma, -92.4% (active); in the experiment on SW-620 colon it was -56.7% (active). For the same molecule, the growth was -48.8% (active) with MCF7 breast, -96.6% (active) with HCT-116 colon, -70% (active) in the experiment on HCC-2998 colon and 20% in the experiment on KM12 colon.
In the case of `O=[N+]([O-])c1cccc(N=Cc2ccc3c(c2)OCO3)c1`, the growth with RPMI-8226 leukemia was 104%; with OVCAR-8 ovarian it was 97.3%; in the experiment with OVCAR-5 ovarian it was 116%; in the experiment with OVCAR-4 ovarian, 104%; in the experiment on SK-OV-3 ovarian it was 110%; with IGROV1 ovarian it was 109%. Further, the growth in the experiment on OVCAR-3 ovarian was 112%; in the experiment with HS 578T breast, 116%; in the experiment on NCI/ADR-RES ovarian, 105%; with T-47D breast, 103%; in the experiment on MDA-MB-435 melanoma it was 102%; with MCF7 breast, 103%. Also, the growth was 106% in the experiment with HCT-116 colon, 98.3% in the experiment on HCC-2998 colon and 112% in the experiment with KM12 colon.

The values are drawn from PubChem BioAssay (NCI).
